Six1-Eya2 inh: blocks human Six1 binding to Eya2; activity change, % (concentration not given with the values); AID 651725; AlphaScreen GST-Six1/His-Eya2 binding, biochemical; active compounds read low; 0.56% of 360,000 active; in the data active = activity change below about -65%; inconclusive = mostly about -30% to -63%
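Six1/Eya2 binding was read as AlphaScreen signal after compounds were pinned into GST-Six1 plus His-tagged Eya2 (5X stock 250/500 nM) in pH 8.0 Tris/NaCl/TCEP buffer, beads added, then incubated 1 h, 37 C, dark.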
CtBP-E1A inh: inhibitors of CtBP/E1A interaction; AID 651724; activity change, % (concentration not given with the values); AlphaScreen GST-E1A/His-CtBP binding, 1536-well; active compounds read low; 0.49% of 340,000 active; in the data active = activity change below about -65%; inconclusive = mostly about -30% to -63%
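Protein mix (5X: 125 nM each GST-E1A, His-CtBP) was incubated with pinned compound 2 h at 37 deg C in dark, in 50 mM Tris pH 8.0 buffer with 300 mM NaCl. Glutathione donor and nickel acceptor beads followed; AlphaScreen signal read after 1 h.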
TDP1 inh: blocks human tyrosyl-DNA phosphodiesterase 1; Q9NUW8; recombinant TDP1, AlphaScreen DNA substrate cleavage; Potency, µM (titrated, usually from 130 µM), inactives show top-dose activity change, negative = inhibition, most hits filed as inhibitors; 0.28% of 350,000 active; AID 485290; also: potency is read from the fitted curve at half-maximal effect; nearly all actives have a fitted effect of over 40% in size
Target sequence (Q9NUW8 whole entry, looked up): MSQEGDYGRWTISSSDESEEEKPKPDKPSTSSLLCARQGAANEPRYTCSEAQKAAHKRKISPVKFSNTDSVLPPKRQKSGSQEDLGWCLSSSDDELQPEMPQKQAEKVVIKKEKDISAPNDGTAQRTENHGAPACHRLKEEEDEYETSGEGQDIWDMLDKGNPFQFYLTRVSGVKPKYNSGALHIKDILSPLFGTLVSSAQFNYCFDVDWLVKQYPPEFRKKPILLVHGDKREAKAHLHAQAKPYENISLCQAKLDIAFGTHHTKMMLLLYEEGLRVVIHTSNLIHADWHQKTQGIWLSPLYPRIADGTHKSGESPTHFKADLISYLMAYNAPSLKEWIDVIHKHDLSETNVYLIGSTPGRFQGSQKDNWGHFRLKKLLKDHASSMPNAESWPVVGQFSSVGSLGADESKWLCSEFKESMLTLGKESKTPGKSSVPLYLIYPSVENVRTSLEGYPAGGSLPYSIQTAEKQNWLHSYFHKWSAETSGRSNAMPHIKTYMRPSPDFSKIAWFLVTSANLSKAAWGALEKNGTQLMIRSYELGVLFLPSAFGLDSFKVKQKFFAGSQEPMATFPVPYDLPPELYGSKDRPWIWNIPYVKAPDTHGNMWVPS
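Signal: AlphaScreen proximity between streptavidin donor and anti-FITC acceptor beads on intact substrate. Reaction: Tdp1 1 nM, substrate 15 nM final, 5 min RT after 15 min compound preincubation.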
IL-1B inflam inh: inflammasome signaling inhibition, IL-1 beta readout | activity change, % at 57.5 µM | 4.7% of 360,000 active | THP-1 LPS/ATP IL-1B secretion, AlphaLISA, 16 h; active compounds read low | AID 743279; in the data active = activity change below about -50%; inconclusive = mostly about -30% to -49%
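Secreted IL-1B measured by AlphaLISA bead assay after 16 h compound exposure of THP-1 cells; compounds (final up to 57.5 uM) added 1 h before LPS (250 ng/mL) and ATP (1.25 mM) stimulation; lower signal means less secretion.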
DT40 TDP1 no CPT: qHTS for Inhibitors of human tyrosyl-DNA phosphodiesterase 1 (TDP1): qHTS in cells in absence of CPT | Potency, µM (doses to about 46.2 µM), without a hit: at the highest dose activity change, negative = growth inhibition, most hits filed as inhibitors | DT40 Tdp1-/- hTDP1 cells, no CPT, ATP luminescence, 48 h | 15% of 420,000 active; also: potency is read from the fitted curve at half-maximal effect; nearly all actives have a fitted effect of over 55% in size
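Chicken DT40 Tdp1-/- cells complemented with human TDP1, screened without camptothecin (DMSO vehicle only), 400 cells/well. Compounds pin-transferred, cells incubated at 37 °C for at least 48 hr. Growth read as ATP-dependent luminescence (CellTiter-Glo, 30 min at RT).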
DT40 TDP1 CPT: growth inhibition of DT40 Tdp1-/-;hTDP1 cells with camptothecin (screen for TDP1 inhibitors). AID 686979. chicken DT40 Tdp1-/-;hTDP1 cells + 20 nM CPT, ATP luminescence, 48 h. 12% of 420,000 active. Potency, µM (top dose mostly 46.2 µM), inactives show at the top dose activity change, negative = growth inhibition, most hits filed as inhibitors; also: potency is read from the fitted curve at half-maximal effect; nearly all actives have a fitted effect of over 55% in size
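Chicken DT40 Tdp1-/- cells complemented with human TDP1, 400 cells/well, exposed to compounds plus 20 nM camptothecin for at least 48 h at 37 C; viability read as ATP content by CellTiter-Glo luminescence.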
Numbers without * were called inactive; ? = inconclusive; nt = no result given; ! = a repeat was not active. In the library only some 18% were active in any assay of this set; here they are far more common. Unless noted, calls follow the shape of the dose curve; as a rule, active = well fitted curve in the direction sought with a large enough effect; inconclusive = small, poorly fitted or top-dose-only effect, or another doubt; inactive = no such curve, though single readings can be large; an effect the other way counts as inactive or inconclusive. % is scaled to controls: 0 for no effect and ±100 for the full control effect.

SMILES	Six1-Eya2 inh	CtBP-E1A inh	TDP1 inh	IL-1B inflam inh	DT40 TDP1 no CPT	DT40 TDP1 CPT
CCOc1ccc(NC(=O)Cc2nnc(SCC(=O)N3CCOCC3)n2C)cc1	6.8	-17.9	2.8%	1.3	10.5%	-7.3%
O=C(CCn1c(=O)c2cccn2c2ccccc21)Nc1ccc(F)cc1	-16.0	-22.6	2.7%	46.3	11.6µM*!	?
c1ccc(CCc2nc(-c3ccccc3)no2)cc1	35.7	32.2	-7.7%	-17.0	-9.6%	-4.4%
C[C@H](CO)N1C[C@H](C)[C@@H](CN(C)S(=O)(=O)c2ccccc2)Oc2ccc(NS(=O)(=O)c3cn(C)cn3)cc2C1=O	-13.7	5.8	1.3%	12.7	1.4%	-1.6%
Cc1ccccc1CNC(=O)c1cc2cc(S(=O)(=O)N3CCCCC3)ccc2n1C	nt	nt	-2.7%	nt	18.4µM*	?
O=C(CSc1nc(NS(=O)(=O)c2ccccc2)cc(=O)[nH]1)Nc1ccccc1C(F)(F)F	-1.2	0.7	3.5%	5.9	-9.1%	-10.3%
O=C(CSc1cccc2cccnc12)OCC(=O)c1ccc(Br)cc1	-14.9	-29.0	7.9%	13.3	-15.4%	-1.4%
C/C(=N\OC(=O)NC1CCCCC1)c1sc(-c2ccccc2)nc1C	4.3	14.1	0.0%	?	20.6µM*	25.9µM*
Cc1cc(C)c2c(c1)c(C)cc1nnc(SCC(=O)c3ccccc3)n12	nt	nt	2.6%	nt	?	?
Cc1cccc(C(=O)NCCNC(=O)c2cccc(C)c2)c1	4.9	-1.6	0.6%	74.1	29.1µM*	-17.5%
Cc1ccccc1OCCN1CCC(Cc2ccccc2)CC1	-9.3	nt	-2.6%	-9.7	20.6µM*	?
CC(=O)Nc1ccc(C(=O)OCC(=O)N(c2ccccc2)C2CCCCC2)cc1	-3.8	-2.7	0.2%	-27.1	23.1µM*	?
CN(c1ccc(F)cc1)S(=O)(=O)c1ccc(Cl)c(C(=O)NCC(c2ccco2)N2CCCCC2)c1 (stereo not drawn)	-6.8	-2.2	8.4%	-18.5	2.31µM*	2.31µM*
Fc1cccc(CCN2C(=S)NC[C@@H]2Cc2ccccc2)c1	-5.0	1.5	5.1%	0.2	?	20.6µM*
O=C(Nc1ccc(C2=NCCN2)cc1)c1ccc(C(=O)Nc2ccc(C3=NCCN3)cc2)c([N+](=O)[O-])c1	-18.4	?	-3.7%	-5.5	6.51µM*	6.51µM*
O=C(Nc1cccc(Cl)c1)C1=Cc2cc(Cl)ccc2OC1	14.6	20.5	-4.7%	-6.1	?	?
O=C(Nc1cc(Cl)ccc1Cl)c1cc(S(=O)(=O)N2CCCc3ccccc32)ccc1F	nt	nt	5.2%	nt	?	23.1µM*
COc1ccc(S(=O)(=O)N2CCCCC2)cc1	4.8	2.7	6.8%	5.7	-3.7%	-17.9%
O=C(C=CC=Cc1ccccc1)c1ccc([N+](=O)[O-])cc1	15.5	-4.1	nt	-25.7	20.6µM*	23.1µM*
Cc1ccc(C2=NCCn3c2c2ccc([N+](=O)[O-])cc2[n+]3[O-])cc1	0.7	-8.1	6.9%	7.8	10.3µM*	4.11µM*
COc1ccc(NC(=O)CSc2c3c(nc4ccccc24)CCC3)cc1Cl	nt	nt	-11.6%	nt	-72.7%	0.581µM*
CC(C)(C)c1ccc(CSc2nc(N)cc(=O)[nH]2)cc1	-10.4	-10.5	nt	-2.4	18.4µM*	23.1µM*
COc1cccc(C#Cc2ccc3c(c2)O[C@H](CN(C)S(=O)(=O)c2ccccc2F)[C@H](C)CN([C@H](C)CO)S3(=O)=O)c1	-1.8	2.9	nt	0.7	?	-30.0%
CC(=O)Nc1ccc(OCc2cccc([N+](=O)[O-])c2)cc1	2.8	-3.2	3.7%	0.0	?	16.4%
O=C(/C=C\c1ccc(-c2ccccc2)o1)c1ccccc1	12.4	0.3	0.6%	-91.5*	?	?
SMILES	Six1-Eya2 inh	CtBP-E1A inh	TDP1 inh	IL-1B inflam inh	DT40 TDP1 no CPT	DT40 TDP1 CPT
CC(C)(C)c1ccc(C(=O)/C(C#N)=C/c2cccs2)cc1	17.5	-4.7	-17.4%	-11.3	-4.7%	-1.6%
CC(=O)NCCc1nc2cc(NC(=O)c3cccc([N+](=O)[O-])c3)ccc2n1C	-5.5	-11.4	nt	0.0	8.0%	-11.7%
O=C(NNC1CC(=O)N(c2ccc(Br)cc2)C1=O)c1ccccn1 (stereo not drawn)	0.5	-14.0	8.1%	17.8	-10.7%	-3.6%
COc1ccc(-c2ccc3[nH]c4c(c3c2)CCN2C(=O)[C@@H]([C@H](C)O)[C@@H](N(C)C(=O)Nc3ccc(F)cc3)C[C@@H]42)cc1	?	-29.7	nt	?	11.6µM*	?
CC(CO)Nc1nc(SCc2ccccc2)nc2sc3c(c12)CCC3 (stereo not drawn)	-4.4	-10.8	3.4%	-16.3	?	-12.9%
CCC(CC)C(=O)NCCc1cc2c(OC)ccc(OC)c2[nH]c1=O	-0.5	-4.7	3.9%	-17.7	-13.0%	-1.4%
Cc1ccc(-n2nc3c(c2NC(=O)/C=C\c2ccc4c(c2)OCO4)CSC3)cc1	-1.4	-0.1	1.3%	-23.2	18.4µM*	?
CC(C)N1CCN(CC2COc3ccccc3O2)CC1 (stereo not drawn)	0.5	nt	nt	-3.7	-9.2%	-0.3%
COc1ccc(N2CCN(C(=O)Nc3cn(CC(C)C)c(=O)c4ccccc34)CC2)cc1	nt	nt	6.3%	nt	14.6µM*	-24.3%
COc1cccc(N=Nc2ccc(O)c3ncccc23)c1	-70.3*	-96.4*	14.1%	14.1	2.59µM*	2.59µM*
CCOC(=O)C1CCCN(Cc2cn[nH]c2-c2ccc(F)cc2F)C1 (stereo not drawn)	0.9	2.5	0.0%	?	-25.0%	5.3%
COC(=O)c1cnc(Nc2nc(C(N)Cc3ccccc3)cs2)nc1C(F)(F)F (stereo not drawn)	-16.9	?	nt	?	20.6µM*	23.1µM*
O=C(O)c1ccc2nc3c(nc2c1)-c1ccccc1C3=O	?	?	-2.5%	-24.2	?	?
